Outcome data for 49 molecules are collected here from PubChem BioAssay AID651692 (Broad Institute, 2012).

The nature of the test: cytotoxicity toward MDA-MB-231 breast cancer cells – cell-based, CellTiter-Glo luminescence, cherry-pick, cytotoxicity control for RAD54 inhibitor project, dose response (AID 651692).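 Further: more negative values mean stronger loss of viable cell signal.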

SMILES strings stand for the structures. Measured potencies and affinities stand elsewhere. Activity calls are given as the source filed them.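 How the source made its calls: active means fitted half-maximal concentration for loss of cell signal no higher than twice the top valid tested concentration; inconclusive means flat curve at 30 to 70% inhibition, or poor fit; inactive means flat within 30%, signal rise, or potency above limit.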

Consider `COc1cc2[nH]c3c(=O)n(CCN(C(C)C)C(C)C)cnc3c2cc1OC`, for which the molecule was classed as inactive.

Turning to `CCN(CC)CCN(C(=O)c1ccc2ncsc2c1)c1nc2cc3c(cc2s1)OCO3`, the molecule was classed as inactive.

In the case of `CCOC(=O)C1C(=O)NC(N2CCN(c3ccccc3)CC2)=NC1c1ccco1` (centres undefined), the call was inactive.

In the case of `CCn1c(=O)c2cc(C(=O)NCCN(C)C)sc2c2ccccc21`, the result was inactive.

Turning to `O=c1c2ccccc2sc2ccc(NCCCN3CCOCC3)cc12`, the result was inactive.

As for `CC1CCN(CCCNC(=O)c2cc3c(=O)n(C)c4ccccc4c3n2C)CC1`, the molecule was classed as inactive.

In the case of `CC(=O)Nc1sc2c(c1-c1nc3ccccc3s1)CN(C(C)C)CC2`, the call was inactive.

Take `CN(C)CCCNc1nc2cc(-c3cccc(Cl)c3)sc2c(=O)n1C`: the molecule was called inactive.

With `O=C(Nc1nnc(COc2ccc(F)cc2)s1)c1ccco1`, the outcome was inactive.

For the molecule `Cn1c(C(=O)NCCCN2CCOCC2)cc2c(=O)n(C)c3ccccc3c21`, the outcome was inactive.

In the case of `COc1ccc2nc(C)cc(Nc3ccc(C)cc3)c2c1`, the molecule was classed as inactive.

Consider `CCOc1cc2[nH]c(=O)n(Cc3ccc(C(=O)NCCCN4CCC(C)CC4)cc3)c(=O)c2cc1OCC`, for which the result was inactive.

Regarding `CCc1ccc2nc3nc(C)cc(C)c3c(N)c2c1`, the outcome was inactive.

`Cc1ccc(-c2nc(NCCN3CCOCC3)c3ccccc3n2)cc1`: the molecule was called inactive.

For the molecule `CCN(CC)CC(=O)Nc1cccc2c1C(=O)c1ccccc1C2=O`, the result was inactive.

Take `CC1CCCN(CCCNC(=O)c2cc3c(Cl)nc4ccccc4c3s2)C1` (centres undefined): the result was inactive.

As for `CCN(CC)CCCNC(=O)c1cc2c(=O)[nH]c3ccc(C)cc3c2s1`, the molecule was called inactive.

In the case of `CCN(CC)CCNC(=O)c1cc2c(=O)n(C)c3ccccc3c2n1C`, the call was inactive.

Consider `CCN1CCN(CCCNC(=O)c2cc3c(=O)oc4ccc(C)cc4c3s2)CC1`, for which the molecule was classed as inactive.

Regarding `COc1cccc(-c2nc(N3CCN(Cc4ccccc4)CC3)c3ccccc3n2)c1O`, the molecule was classed as inactive.

As to `Cc1ccnc(SCC(=O)Nc2sc3c(c2C#N)CCC(C(C)(C)C)C3)n1` (centres undefined), the outcome was inactive.

On to `c1c[nH]c(CN2CCN(Cc3ncc[nH]3)CC2)n1`, for which the outcome was inactive.

For `CN1CCN(CCNC(=O)c2cc3c(=O)n(C)c4ccccc4c3n2C)CC1`, the result was inactive.

With `Nc1c(C(=O)NCCN2CCOCC2)c2nc3ccccc3nc2n1-c1ccc2c(c1)OCO2`, the molecule was called inactive.

For `CCCCN(CC)CCCNC(=O)c1cc2c(=O)n(C)c3ccccc3c2n1C`, the molecule was classed as inactive.

Consider `CCN(CC)CCNC(=S)Nc1ccc2nc(N3CCN(CC)CC3)cc(C)c2c1`, for which the call was inactive.

For the molecule `CCN(CC)CCCNC(=O)c1cc2c(=O)n(C)c3ccccc3c2n1C`, the molecule was called inactive.

With `CCN(CC)Cc1cc(Nc2ccnc3cc(Cl)ccc23)ccc1O`, the outcome was inactive.

As to `CCN1CCN(c2cc(C)c3cc(NC(=S)N4CCCCC4)ccc3n2)CC1`, the result was inactive.

Take `COc1ccc(CCNC(=O)c2cc3c(=O)n4cccc(C)c4nc3n(CCCN3CCOCC3)c2=N)cc1`: the molecule was classed as inactive.

As to `CN1CCN(c2nc(-c3ccccn3)nc3ccccc23)CC1`, the outcome was inactive.

In the case of `Cc1cccn2c(=O)c3cc(C(=O)NCC4CCCO4)c(=N)n(C4CCCCC4)c3nc12` (centres undefined), the outcome was inactive.

Consider `COc1cc2c3c(cccc3c1)C(=O)N(CCN1CCCC1)C2=O`, for which the molecule was classed as inactive.

With `OCCN1CCN(c2ncnc3c2sc2nc(N4CCOCC4)c4c(c23)CCC4)CC1`, the molecule was called inactive.

As for `c1ccc(-c2nc(NCCCN3CCOCC3)c3ccccc3n2)cc1`, the molecule was classed as inactive.

On to `c1cc2c3c(cccc3c1)C(N1CCCCC1)=N2`, for which the molecule was classed as inactive.

`CC(N)c1csc(Nc2nncc3ccccc23)n1` (centres undefined): the molecule was classed as inactive.

For `COc1cccc(-c2cc3nc(NCCN4CCCC4)n(C)c(=O)c3s2)c1`, the molecule was called inactive.

As for `CCN1CCN(CCCNC(=O)c2cc3cc4ccc(OC)cc4nc3o2)CC1`, the result was inactive.

For `CCN(CC)CCNC(=O)c1cc2c(=O)n(C)c3ccccc3c2s1`, the call was inactive.

Regarding `CCOCCCNC(=S)Nc1ccc2nc(N3CCN(CC)CC3)cc(C)c2c1`, the call was inactive.

Regarding `O=C(NN1CCOCC1)c1cc(-c2ccc(Cl)c(Cl)c2)nc2ccccc12`, the molecule was called inactive.

In the case of `COc1cc2[nH]c3c(=O)n(CCN4CCCCC4)cnc3c2cc1OC`, the molecule was called inactive.

With `COc1ccc(-c2cc(NC=O)c3ncc(-c4cccc(C(=O)NCCN(C)C)c4)n3c2)cn1`, the result was inactive.

Turning to `Cc1cc(C)c2c(N)c3ccccc3nc2n1`, the outcome was inactive.

In the case of `O=C(Nc1ccccc1)c1cc(S(=O)(=O)N2CCOCC2)cs1`, the molecule was called inactive.

On to `CN(C)CCCN(C(=O)c1ccco1)c1nc(-c2ccc(Cl)cc2)cs1`, for which the call was inactive.

Consider `O=C(Nc1ccc(Nc2ccncc2)cc1)c1ccc(Nc2ccnc3ccc([N+](=O)[O-])cc23)cc1`, for which the outcome was inactive.

Regarding `Nc1ccc(-c2nc3c(ccc4ccccc43)[nH]2)cc1`, the molecule was called inactive.
